# Reference: the supplement of paper PMC10338343
# ± gives the standard deviation.
# What was measured:
# [1] = tested on: MILI (PIWIL2) piRISC loaded with L1MC piRNA (26 nt); test: pre-steady-state target cleavage rate (min^-1); guide: L1MC piRNA 5'p-UAACUAAAUACUAUGCAAGCUGUAGG; higher = faster piRNA-guided slicing of the target
# Method in brief: (§1)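 The pre-steady-state cleavage rate was obtained by Cleave-'n-Seq with a burst-and-steady-state fit. A transcribed, DNA-blocked target RNA library (0.1 nM) was mixed with 1 nM active affinity-purified piRISC carrying one synthetic guide, with or without 500 nM GTSF1 partner protein, in HEPES–potassium acetate buffer at 33 °C for 0–8 or 0–960 min. Uncleaved targets were sequenced and normalised to depth and to weakly complementary targets, with three trials pooled and k3 capped at 0.0001 min^-1.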
# [2] = tested on: EfPiwi piRISC loaded with L1MC piRNA (26 nt); test: pre-steady-state target cleavage rate (min^-1); auxiliary factor: 500 nM Ephydatia muelleri Gtsf1; guide: L1MC piRNA 5'p-UAACUAAAUACUAUGCAAGCUGUAGG; MIWI and MILI are mouse PIWI proteins and EfPiwi is from a freshwater sponge; tags in brackets are library labels; higher = faster piRNA-guided slicing of the target
# Method in brief: as §1
# [3] = auxiliary factor: 500 nM mouse GTSF1
# [4] = auxiliary factor: none (no GTSF1)
Sequence,"pre-steady-state target cleavage rate [1, 3]","pre-steady-state target cleavage rate [1, 4]",pre-steady-state target cleavage rate [2]
UCCUCCUACAGCUUGUCAUAGUAUUUAGUUA,0.258 ± 0.015,0.00407 ± 0.0019,0.0546 ± 0.016
UCCUCCUACUGCUUGCAAAGUAUUUAGUUA,0.138 ± 0.011,0.00644 ± 0.0018,0.0558 ± 0.017
UCCUGGAUCAGCAUGCAUAGUAUAUAGUUA,0.297 ± 0.018,0.00579 ± 0.0027,0.00329 ± 0.0028
UCCUGGAUGUCCUUGCAUAGUAUGUUAGUUA,0.0434 ± 0.0088,0.00471 ± 0.0025,0.00355 ± 0.0035
UCCUGGAACAGACUUGCAUAGUAUUUAGUUA,0.217 ± 0.014,0.00682 ± 0.0024,0.0135 ± 0.0042
UCCUGGAACAGCUCUGCAUAGUAUUUAGUUA,0.268 ± 0.012,0.00871 ± 0.0031,0.0165 ± 0.005
UCCUGGAUCAGCAAGCAUAGUAUUUAGUUA,0.231 ± 0.021,0.00449 ± 0.0021,0.0107 ± 0.0038
UCCUGGAUGAGCAUUGCAUAGUAUUUAGUUA,0.212 ± 0.022,0.0105 ± 0.0025,0.008 ± 0.0029
UCCUCCUUGUGCUUGCAUAGUAUUUAGUUA,0.157 ± 0.012,0.00963 ± 0.002,0.0113 ± 0.0034
UCCUCCUACAGCUUGCAUAGUAGUUAGUUA,0.192 ± 0.026,0.00325 ± 0.0032,0.00786 ± 0.0026
UCCUGCUACACGUUGCAUAGUAUUUAGUAA,0.215 ± 0.028,0.00567 ± 0.0021,0.00458 ± 0.0025
UCCUGCUACAGCUUGCAAAGUAUUUAGUUA,0.13 ± 0.012,0.00686 ± 0.0019,0.00608 ± 0.0019
UCCUGGUACAGCUUGCAAAGUUUUUAGUUA,0.0248 ± 0.0088,0.00339 ± 0.0029,0.00245 ± 0.0024
UCCUGCUACAGCUUGCAAAGUAUUUUGUUA,0.139 ± 0.026,0.00325 ± 0.0025,0.00625 ± 0.0028
UCCUGCUACUCCUUGCAUAGUAUUUAGUUA,0.262 ± 0.015,0.0091 ± 0.0024,0.0106 ± 0.004
UCCUGCUACAGUUUGCAUAGUAUUUAGUUA,0.296 ± 0.015,0.0106 ± 0.0023,0.0365 ± 0.011
UCCUGGAUGUCCUUGCAUAGUCUUUAGUUA,0.0269 ± 0.0075,0.00468 ± 0.0022,0.00326 ± 0.0014
